Only some compounds are listed: those with a hit (about 6.8% of all), similar ones and a draw of the others.
T cruzi growth – inhibitors of T. cruzi proliferation. T. cruzi beta-gal in NIH3T3, GalScreen luminescence, 90 h. inhibition, % at 8.34 µM. 77,000 compounds, 5.9% hits. AID 624255;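 active = mean inhibition above about 93%, with at least 55% of replicates each passing it, limit read from the data, passing the limit was not always enough; inconclusive = only one of those two conditions holds; inactive = neither condition holds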
C diff growth – blocks growth of Clostridium difficile; growth activity, negative = inhibition, % at 16 µg/mL (by protocol); 86,000 compounds, 0.25% hits; Clostridium difficile clinical isolate growth, OD600, 24 h; hits give low values; AID 1259249;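 active = mean growth activity at or below -80% and every replicate also at or below -80%; inconclusive = mean at or below -80% but some replicate above -80%; inactive = mean growth activity above -80%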;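 note: 0% = DMSO wells and -100% = levofloxacin 16 µg/mL wells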
Pf Dd2 inh – blocks growth of Plasmodium falciparum Dd2 parasites; activity change, % at 10 µM; P. falciparum Dd2 growth, SYBR Green, 72 h; hits give low values; 94,000 compounds, 2.3% hits; in the data active = activity change below about -80%; inconclusive = no clear call, values can overlap the other calls
* hit, by the source's call; ? = inconclusive; . = not tested or not shown; ! = a repeat was not active.

SMILES	T cruzi growth	C diff growth	Pf Dd2 inh
C[C@@H]1CN([C@H](C)CO)C(=O)c2c(c3ccccc3n2C)-c2ccccc2CO[C@@H]1CN(C)Cc1cccc2c1OCCCO2	.	16	-84*
C[C@@H]1CN([C@@H](C)CO)C(=O)c2cc(-c3ccc(C(=O)N(C)C)cc3)cnc2O[C@@H]1CN(C)C(=O)C1CC1	-3	-2	38
CC(C)NC(=O)N[C@@H]1CC[C@@H](CCNC(=O)C2CCCC2)O[C@H]1CO	-50	3	3
C/C=C/c1ccc([C@H]2[C@@H](CO)N(C(=O)CC)[C@@H]2CNCC2CCCCC2)cc1	.	-2	-85*
C[C@@H]1CCCCO[C@@H](CN(C)C(=O)C2CCCCC2)[C@@H](C)CN([C@H](C)CO)C(=O)c2cc(NC(=O)c3ccncc3)ccc2O1	45	3	-18
COc1ccc(NC(=O)Nc2ccc3c(c2)C(=O)N([C@@H](C)CO)C[C@@H](C)[C@@H](CN(C)C(=O)Nc2ccc(OC)cc2)OCCCC[C@H](C)O3)cc1	31	.	-39
CCCN(C)C[C@H]1OCc2cn(nn2)CCCC(=O)N([C@H](C)CO)C[C@H]1C	-5	3	18
CC(C)NC(=O)N(C)C[C@@H]1OCCCC[C@@H](C)Oc2ccc(NC(=O)Nc3ccccc3)cc2C(=O)N([C@@H](C)CO)C[C@@H]1C	33	8	-31
C[C@H](CO)N1C[C@H](C)[C@H](CN(C)Cc2cccnc2)Oc2cc(-c3ccncc3)ccc2S1(=O)=O	71	6	2
COc1ccccc1S(=O)(=O)N1CC[C@@H]2[C@H]1c1cc(-c3ccc(F)cc3)ccc1N(C)[C@H]2CO	33	-1	-17
C[C@@H]1CN([C@H](C)CO)C(=O)c2c(c3ccccc3n2C)-c2ccccc2CO[C@@H]1CN(C)Cc1cccc(C(F)(F)F)c1	.	23	-87*
C[C@H]1CN([C@@H](C)CO)S(=O)(=O)c2ccc(-c3ccncc3)cc2O[C@H]1CN(C)C(=O)C1CCCCC1	79	9	-18
C[C@H](O)C#Cc1ccc([C@H]2[C@@H](CO)N3CCCCN(C(=O)Nc4ccccc4)C[C@@H]23)cc1	22	1	-17
O=C(C[C@@H]1C=C[C@H](NC(=O)C2CCC2)[C@H](CO)O1)NCCCN1CCOCC1	28	.	18
C[C@H]1CCCCO[C@H](CN(C)C(=O)Nc2ccc(C(F)(F)F)cc2)[C@@H](C)CN([C@@H](C)CO)C(=O)c2cc(NC(=O)Nc3ccccc3)ccc2O1	.	-3	-83*
COc1ccc(S(=O)(=O)N(C)C[C@H]2Oc3c(NC(=O)Nc4c(C)noc4C)cccc3C(=O)N([C@H](C)CO)C[C@H]2C)cc1	23	0	-40
CNC(=O)C[C@@H]1CC[C@H]2[C@H](COc3ccc(NS(=O)(=O)c4cccc(F)c4)cc3C(=O)N2C)O1	-13	-5	2
CC(C)C#Cc1ccc2c(c1)O[C@H](CN(C)Cc1cccnc1)[C@H](C)CN([C@H](C)CO)S2(=O)=O	78	-4	-20
CCCNC(=O)N(C)C[C@@H]1Oc2ncc(C#CCC(C)C)cc2C(=O)N([C@@H](C)CO)C[C@@H]1C	.	10	2
CCN(C[C@@H]1[C@@H](c2ccccc2)[C@H](CO)N1C(C)=O)C(=O)c1cccc(F)c1	81	-3	2
N#Cc1cccc(-c2ccc3c(c2)[C@H]2[C@H](CCN2C(=O)C2CCCCC2)[C@H](CO)N3)c1	79	-26	-12
CCS(=O)(=O)N1CCC2(CC1)CN(C(=O)Nc1cccc(F)c1)[C@H](CO)c1c2c2ccc(OC)cc2n1C	.	1	-88*
CC(=O)NC[C@H]1[C@H](c2ccc(-c3ccccc3)cc2)[C@H](CO)N1C(=O)C1CCC1	18	-11	18
COc1ccc2c3c(n(C)c2c1)[C@@H](CO)N(S(C)(=O)=O)CC31CCN(C(=O)CN(C)C)CC1	.	-2	-89*
C[C@@H]1CN([C@H](C)CO)S(=O)(=O)c2ccc(-c3ccc(F)cc3)cc2O[C@H]1CN(C)C(=O)C1CCCCC1	53	12	-73
SMILES	T cruzi growth	C diff growth	Pf Dd2 inh
COc1ccccc1CN1C[C@@H](C)[C@H](OC)CN(C)C(=O)c2cc(NC(=O)Nc3ccccc3OC)ccc2OC[C@H]1C	20	.	-89*
COc1ccccc1C#Cc1ccc2c(c1)[C@H]1[C@H](CCN1C(=O)c1ccc(F)cc1)[C@H](CO)N2	91	-97*	12
C[C@@H]1CN([C@@H](C)CO)S(=O)(=O)c2ccc(C3=CCCC3)cc2O[C@@H]1CN(C)C(=O)Nc1ccc2c(c1)OCO2	81	0	-22
OC[C@H]1Nc2ccc(-c3ccccc3)cc2[C@@H]2[C@H]1CCN2Cc1ccccc1F	38	-101*	-21
C[C@@H]1CCCCO[C@@H](CN(C)C(=O)Nc2ccc(C(F)(F)F)cc2)[C@@H](C)CN([C@H](C)CO)C(=O)c2cc(NC(=O)c3ccccc3)ccc2O1	71	-1	-73
COc1ccc(-c2ccc(C3[C@@H]4CN(Cc5cc(OC)cc(OC)c5)C[C@H]3N4)cc2)cc1 (stereo partly drawn)	.	-101*!	-88*!
C[C@H](CO)N1C[C@H](C)[C@H](CN(C)C(=O)Nc2ccc(F)cc2)Oc2ncc(C#C[C@@H](C)O)cc2C1=O	-13	.	1
C[C@H]1CN([C@@H](C)CO)S(=O)(=O)c2ccc(-c3cncnc3)cc2O[C@H]1CN(C)Cc1cccnc1	29	7	1
COc1ccc(S(=O)(=O)N2CC[C@@H]3[C@H]2c2cc(-c4ccc(C#N)cc4)ccc2N[C@@H]3CO)cc1	89	3	-91*
C[C@@H]1CCCCO[C@@H](CN(C)Cc2ccc3c(c2)OCO3)[C@H](C)CN([C@H](C)CO)C(=O)c2cc(NC(=O)Nc3cccc4ccccc34)ccc2O1	45	.	-91*
CCNC(=O)C[C@@H]1CC[C@@H]2[C@H](COC[C@H](O)CN2C(=O)C2CC2)O1	14	-3	12
C[C@H](CO)N1C[C@H](C)[C@H](CN(C)Cc2ccc(C(=O)Nc3ccccc3N)cc2)Oc2c(NC(=O)C3CCOCC3)cccc2C1=O	86	-2	-14
Cc1ccc(S(=O)(=O)N(C)C[C@@H]2OCCCC[C@@H](C)Oc3ccc(NC(=O)Nc4ccc5c(c4)OCO5)cc3C(=O)N([C@H](C)CO)C[C@@H]2C)cc1	.	.	-82*
COc1ccc(S(=O)(=O)N(C)C[C@@H]2OCCCC[C@@H](C)Oc3ccc(NC(=O)c4ccccc4)cc3C(=O)N([C@H](C)CO)C[C@@H]2C)cc1	65	6	-65
C[C@@H]1CN([C@@H](C)CO)C(=O)Cc2cc(NS(=O)(=O)c3ccccc3)ccc2O[C@@H]1CN(C)Cc1ccc(C(=O)O)cc1	5	-6	17

Bioassay records: PubChem, Broad Institute
